Hits are enriched below; roughly 12% of the tested compounds scored in any of these assays.
HP1b chromo inh = HP1-beta chromodomain-methylated histone interaction inhibition; AlphaScreen HP1-beta / biotin-H3K9me3 peptide binding; Potency, µM (top dose mostly 114 µM), for inactives: at the top dose activity change, negative = inhibition, usual class: inhibitors; actives 0.56% (n = 390,000); AID 540317; also: nearly all actives have a fitted effect of over 70% in size
Target sequence (P83916 whole entry, looked up): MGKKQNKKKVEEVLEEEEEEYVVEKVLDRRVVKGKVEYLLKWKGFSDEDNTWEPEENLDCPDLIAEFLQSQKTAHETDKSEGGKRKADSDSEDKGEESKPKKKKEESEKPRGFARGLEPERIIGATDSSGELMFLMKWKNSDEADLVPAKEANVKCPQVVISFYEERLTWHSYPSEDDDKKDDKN
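AlphaScreen: HP1-beta (50 nM) preformed 30 min with biotin-H3(1-18)K9me3 peptide (50 nM) in PBS pH 7.4, 0.01% Tween-20. Compound added for 30 min at RT, then streptavidin donor/nickel chelate acceptor beads (10 ug/mL) for 30 min.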
L3MBTL1 inh = L3MBTL1 (human) inhibition. AlphaScreen L3MBTL1–H3K9me1 peptide binding. Q9Y468. Potency, µM (series often up to 57.1 µM), for the others: top-dose activity, negative = inhibition, actives largely listed as inhibitors. actives 0.66% (n = 230,000); also: % is scaled to controls: 0 for no effect and ±100 for the full control effect; nearly all actives have a fitted effect of over 60% in size
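AlphaScreen assay: L3MBTL1 (50 nM final) was preincubated 30 min at room temperature with biotinylated H3(1-15)K9me1 peptide (75 nM final), then 30 min with library compounds; streptavidin donor and nickel chelate acceptor beads (10 ug/mL final) added, 30 min dark.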
JMJD2A Tudor = inhibitors of human JMJD2A Tudor domain | AlphaScreen JMJD2A-Tudor / H3K4me3 peptide binding | Potency, µM (top dose mostly 114 µM), without a hit: top-dose activity change, negative = inhibition, usual class: inhibitors | actives 4.4% (n = 390,000) | AID 504339; also: % is scaled to controls: 0 for no effect and ±100 for the full control effect; nearly all actives have a fitted effect of over 50% in size
Sfp PPTase inh = Sfp phosphopantetheinyl transferase inhibition. Q9F4F7. Biochemical Sfp PPTase activity, qHTS. Potency, µM, for the others: largest response in the series, negative = inhibition, usual class: inhibitors. actives 3.5% (n = 310,000);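 also: the enzyme is Sfp with the accession as filed and its product quenches rhodamine fluorescence; 0% = enzyme reaction without inhibitor and -100% = no enzyme wells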
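Fluorescence-quenching assay with 15 nM Sfp, 5 uM rhodamine-CoA and 12.5 uM BHQ-2-labelled ybbR peptide in pH 7.6 Hepes/MgCl2 buffer. Enzyme was pre-incubated with compound for 15 min at room temperature. Rate was taken from the 30-min fluorescence change (525/598 nm).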
BAZ2B inh = inhibitors of human BAZ2B bromodomain; AlphaScreen BAZ2B-H3K14Ac peptide displacement; actives 4.4% (n = 360,000); AID 504333; Potency, µM (top dose mostly 114 µM), inactives show at the top dose activity change, negative = inhibition, hits mostly inhibitors; also: % is scaled to controls: 0 for no effect and ±100 for the full control effect; nearly all actives have a fitted effect of over 60% in size
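BAZ2B (50 nM) with biotin-H3(5-23)K14Ac peptide (50 nM) in PBS pH 7.4, 0.01% Tween-20, preformed 30 min, then compound 30 min at room temperature; top concentration 110uM. AlphaScreen streptavidin donor/nickel chelate acceptor beads (10 ug/mL final), 20 min dark, signal read.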
G9a block = inhibitors of human histone lysine methyltransferase G9a. Q96KQ7. G9a H3K9 monomethylation, AlphaScreen, 2 h. Potency, µM (doses to about 102 µM), for the others: at the top dose activity, negative = inhibition, actives largely listed as inhibitors. actives 8.8% (n = 350,000); also: % is scaled to controls: 0 for no effect and ±100 for the full control effect; nearly all actives have a fitted effect of over 75% in size
Target sequence (Q96KQ7 913-1193 limits assumed): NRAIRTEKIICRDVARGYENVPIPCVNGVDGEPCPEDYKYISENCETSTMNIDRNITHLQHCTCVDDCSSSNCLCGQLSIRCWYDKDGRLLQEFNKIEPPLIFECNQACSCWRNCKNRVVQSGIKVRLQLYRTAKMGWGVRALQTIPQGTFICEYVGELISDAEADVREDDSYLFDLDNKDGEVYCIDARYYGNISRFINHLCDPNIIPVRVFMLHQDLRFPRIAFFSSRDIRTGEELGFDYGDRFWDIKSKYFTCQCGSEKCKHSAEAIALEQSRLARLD
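Quantitative HTS format: methyltransferase activity on a biotin-tagged H3K9 peptide is measured by AlphaScreen, using a rabbit anti-monomethyl-H3K9 antibody with streptavidin donor and anti-IgG acceptor beads. Final levels are 20 nM enzyme, 500 nM peptide, 20 uM SAM; 2 h RT.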
* hit, by the source's call; ? = inconclusive; . = no result shown; ! = not active in a repeat; [ ] = another dose, or the depositor's remark. Calls follow the shape of the dose curve; as a rule, active = well fitted curve in the direction sought with a large enough effect; inconclusive = small, poorly fitted or top-dose-only effect, or another doubt; inactive = no such curve, though single readings can be large; an effect the other way counts as inactive or inconclusive. Potency is read from the fitted curve at half-maximal effect.

SMILES | HP1b chromo inh | L3MBTL1 inh | JMJD2A Tudor | Sfp PPTase inh | BAZ2B inh | G9a block
CC1CN(CCOc2ccc(Cl)cc2Cl)CC(C)O1 (stereo unspecified) | ? | -3% | 8.9µM* | -16% | -37% | ?
Cc1ccc(C(=O)CNc2cccc([N+](=O)[O-])c2)cc1 | 47% | . | -5% | 5% | 0% | ?
CCCCCC/C=C1\CC(C(=O)OCC)Oc2ccccc21 (stereo unspecified) (tested in a mixture with another compound) | . | . | . | 16% | . | 170%
COc1cccc(NC(=O)c2oc3ccccc3c2NC(=O)Cc2cccc(C)c2)c1 | 51% | . | -13% | . | -9% | 6%[59 µM]
CC(C)c1ccc(C2CC(=O)N3CN(C)CSC3=C2C#N)cc1 (stereo unspecified) | ? | . | ? | 4.5µM* | -33% | 1.6µM*
OCCNc1ncnc2c1c(-c1ccccc1)c(-c1ccccc1)n2Cc1ccco1 | -12% | . | 56µM* | -27% | 50µM* | 18µM*
COc1ccc(CNC(=O)CCCn2c(=O)c3cccn3c3ccc(F)cc32)cc1OC | 46% | . | 3% | . | -11% | -8%[59 µM]
CCCC(C1=C(O)CC(C)(C)CC1=O)C1C(=O)CC(C)(C)CC1=O (stereo unspecified) | 55% | -6% | -2% | -29% | -3% | 28µM*
COc1ccc(OCc2n[nH]c(=S)n2-c2ccc(C)cc2)cc1 | 7% | -12% | ? | -23% | -32% | ?
O=S(=O)(c1ccc(=S)[nH]c1)N1CCCCC1 | 31% | 1% | -3% | . | -3% | 0.79µM*
COc1ccc(NC(=O)CSc2nnc(Cc3cccn3C)n2-c2ccc(F)cc2)cc1OC | 5% | -11% | -35% | ? | 50µM* | ?
Cc1ccc(C)c(N2CCN(C(=O)Cn3cnc4sc(C)c(S(=O)(=O)N5CCN(c6ncccn6)CC5)c4c3=O)CC2)c1 | 28% | . | -13% | . | -1% | -4%[59 µM]
Cc1cccc(N2C(=O)CCC2=O)c1 | 41% | ? | 18%[57.1 µM] | 14% | -2% | 15%[59 µM]
C=CCn1c(SC(F)F)nc2scc(-c3ccco3)c2c1=O | -4% | . | 14% | ? | -12% | -61%
COCCNC(=O)c1c[nH]n2c(=O)cc(C3CCN(C(=O)OC(C)(C)C)CC3)nc12 | 25% | . | -8% | 15% | -21% | 56µM*
CCc1nnc(NC(=O)CSCc2cc(=O)n3nc(C)sc3n2)s1 | 24% | . | 18µM* | 8% | -12% | 48%
Cc1ccc(C)c(Nc2c([N+](=O)[O-])ccc3nonc23)c1 | ? | . | -31% | 5% | 3.5µM* | ?
Cc1nn(-c2ccccc2)c2c1cc1c(=O)[nH]c(=O)nc-1n2-c1cccc(Cl)c1 | 9% | . | -28% | . | . | ?
Clc1ccc(Cl)c(OCCCCN2CCCCC2)c1 | ? | 6% | 32µM* | -1% | ? | 8.9µM*
COc1cc(C)ccc1OCCOCCOc1ccc(C)cc1[N+](=O)[O-] | 22% | 6% | -13% | -3% | -10% | 11%[59 µM]
Cc1ccc(NCC(=O)c2ccc([N+](=O)[O-])cc2)cc1 | ? | . | ? | 20µM* | ? | 8.9µM*
CCOC(=O)c1c(NC(=O)COC(=O)c2ccc(O)cc2)sc(C(=O)NC)c1C | 25% | . | -27% | . | . | .
CCOC(=O)CN1C(=O)S/C(=C/c2ccc(OC)c([N+](=O)[O-])c2)C1=O | 28% | -11% | 3% | 11% | 6% | 25%[59 µM]
CCc1ccc(CN2C(=O)c3ccccc3C2C(=O)NC2CCCCCC2)cc1 (stereo unspecified) | 10% | . | -11% | . | 0% | -27%[59 µM]
NS(=O)(=O)c1cc(C(=O)O)cc(N2CCCC2)c1Oc1ccccc1 | 10% | -3% | -10% | 16% | 5% | 18µM*!
SMILES | HP1b chromo inh | L3MBTL1 inh | JMJD2A Tudor | Sfp PPTase inh | BAZ2B inh | G9a block
Cc1nn(CC(=O)NCCc2ccccc2Cl)c(=O)c2nn(-c3ccccc3)c(C)c12 | 68% | . | -2% | . | 2% | 17%[59 µM]
CCCCC(C(=O)O)C(C)CC(=O)NNC(=O)c1ccco1 (stereo unspecified) | 15% | -27% | -13% | 11% | 4% | 6%
COc1cc(OC)cc(C(=O)NC(=S)Nc2ccc3[nH]c(=O)[nH]c3c2)c1 | 20% | . | -26% | 5% | 10% | 6%
COc1cccc(-n2c(=O)c3sc4ccccc4c3n(CC(=O)Nc3ccc(F)cc3F)c2=O)c1 | 29% | . | -12% | . | -17% | -27%[59 µM]
C/C(=N\NC(=O)COc1ccccc1-c1ccccc1)c1ccccn1 | 46% | -2% | 10% | 10% | 56µM* | -8%
CCOc1ccc(C2Nc3cccc4cccc(c34)N2)cc1OC | 50µM* | -5% | ? | -26% | -39% | 10µM*
CNc1ccc(C(=O)Oc2cc(O/N=[N+](\[O-])N(C)C)c([N+](=O)[O-])cc2[N+](=O)[O-])cc1 | -1% | . | ? | ? | . | .
CCc1nc2c(sc3nc4c(cc32)COC(C)(C)C4)c(=O)n1Cc1ccccc1 | 20% | 9% | -22% | -1% | 8% | ?
N#C/C(=C\c1cccs1)C(=O)Nc1ccccn1 | 21% | -8% | -24% | 4% | -25% | 56µM*
CC1=NN(c2nc(C)cc(C)n2)C(=O)C1CCC(C)C (stereo unspecified) | 38% | . | ? | 5% | -11% | 44%
C1CSC2(N1)C1CC3CC(C1)CC2C3 (stereo unspecified) | -4% | 16% | -33% | 35µM* | -2% | 6.3µM*
CCN1CCN(CCCNC(=O)c2ccc(/C=C3/Oc4ccccc4N(Cc4cccc(C)c4)C3=O)cc2)CC1 | 30%[57 µM] | . | ? | 40µM* | 4% | -6%[0.0925 µM]
Cc1cc2c(cc1NS(=O)(=O)c1cccc(C#N)c1)n(C)c(=O)c(=O)n2C | 62% | . | -8% | . | -16% | 10µM*
O=C(Nc1cccc(C(F)(F)F)c1)c1cccc(NS(=O)(=O)c2ccc(Br)c(C(=O)O)c2)c1 | 17% | 4% | -16% | 11% | -13% | ?
O=C(CSc1nc2c([nH]c3ccccc32)c(=O)n1-c1cccc(C(F)(F)F)c1)N1CCCC1 | 17%[57 µM] | . | -5% | . | -1% | 10%[59 µM]
C#CCOCCOCCOCCNc1nc(N2CCN(C(=O)[C@H]([C@@H](C)CC)n3cc(CCCN=C(N)N)nn3)CC2)nc(N2CCN(C(=O)[C@H](CCCCN)n3cc(CCCC)nn3)CC2)n1 | 17% | -9% | -31% | 4% | -38% | ?
COc1cccc(C(=O)Nc2c(C(=O)NC(C)(C)C)oc3ccccc23)c1 | 81% | . | 7% | . | 79%[57.1 µM] | 26%[59 µM]
COc1cccc(CN2CCN(c3cccc(C(F)(F)F)c3)CC2)c1OC | ? | -1% | 2.2µM* | ? | ? | 6.3µM*
O=C(c1ccco1)N1CCN(Cc2nnnn2CC2CCCO2)CC1 (stereo unspecified) | 40% | -4% | 28µM* | -6% | -30% | ?

Compound activity (PubChem BioAssay)
